The values that follow come from PubChem BioAssay AID602393 (Broad Institute, 2012).

Screen size: about 350,000 compounds; about 7,000 (2%) were called active. The full list was thinned out, with actives kept by preference. Values without a mark were called inactive. Cut-off read from the data, not from the text of the source: active = activation above about 40%; inconclusive = no clear call, values can overlap the other calls; inactive = below that.

The assay can be described thus: Bmi1 luciferase reporter increase in mESCs, primary screen, esBAF inhibitor project, mouse ES cells, Bmi1 luciferase knock-in, single point (AID 602393).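 Note: 0% = median of the plate's neutral control wells and 100% = double that signal; a rise in the Bmi1 reporter signal indicates esBAF inhibition.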 The settings on record: 24 h, at 12.5 µM, stronger effect = higher value. (In general: Reporter assays use an easily measured gene product as a stand-in for the process of interest.)
In the case of `O=C(O)[C@H]1[C@H](CO)[C@H]2Cn3c(ccc(-c4ccccc4F)c3=O)[C@@H]1N2C(=O)c1cccnc1`, the reporter increase was -1.7%.
`CN(C)C(=O)Oc1ccc(NC(=O)N2CCOCC2)cc1`: the reporter increase is -0.475%.
Under `C[C@H](CO)N1C[C@H](C)[C@H](CN(C)C(=O)Oc2ccc3ccccc3c2)OCc2cnnn2CCCC1=O` stands 2.57%; under `Cc1cc(C)c2c(c1)NP(=S)(c1ccccc1)N2` (stereo not given), 7.37%.
Under `CC(C)(C)c1ccc(OC(=O)N2CCCCC2)cc1` stands 91.1% (active); under `N#Cc1cccc(-c2ccc([C@H]3[C@@H](CO)N4CCCCN(C(=O)Cc5cccnc5)C[C@@H]34)cc2)c1`, 0.128%.
Take `O=P(OC1=CCCCC1)(c1ccccc1)c1ccccc1`: the reporter increase is -0.107%.
Turning to `COC(=O)C1=C(c2ccc(OCc3ccccc3)cc2)C[C@@H]2CC[C@H]1N2C(=O)NCc1cccc(F)c1`, the reporter increase is 3.43%.
Turning to `CSCCC(c1nnnn1C(C)(C)C)N1CCC(n2c(=O)[nH]c3ccccc32)CC1` (stereo not given), the reporter increase was -9.76%.
Turning to `O=C(NC1CCCCC1)N1Cc2cc(N3CCCCC3)ccc2-n2nncc2C1`, the reporter increase was 5.49%.
As for `COC(=O)[C@H]1[C@H](CO)[C@H]2Cn3c(cccc3=O)[C@H]2N1CC1CC1`, the figure is 0.469%; as for `CN1CCN(C(=O)COc2ccc(C(C)(C)C)cc2Br)CC1`, 1.71%; as for `CN(C)C(=O)Oc1ccc2c(c1)O/C(=C\c1ccccc1)C2=O`, 46.6% (active).
Take `COc1ccc2c(c1)NP(=S)(c1ccccc1)N2` (stereo not given): the reporter increase was 43.7% (active).
Regarding `S=C(NCCc1ccccc1)N1Cc2cc(N3CCOCC3)ccc2-n2nncc2C1`, the reporter increase was 0.039%.
